The results in this text go back to PubChem BioAssay AID1259343 (VanderVen Lab, College of Veterinary Medicine, Cornell …, 2017).

In all, about 6,200 compounds went through this assay and about 2,900 (47%) were called active. No stated cut-off is given here; in the data, active means inhibition above about 50%; inactive means the rest. So high a share suggests a set chosen from earlier hits. This is one part of the list.

This assay can be described thus: Mycobacterium tuberculosis growth inhibition, primary screen (AID 1259343). The conditions noted are these: inhibition: at 10 µM, stronger effect = higher value; outcome: 10 uM.
Usually inhibition stands for the drop in the measured response relative to a control, in per cent. As for `O=c1c2c3c(sc2ncn1Cc1cccc2ccccc12)CCCC3`, the inhibition is 21.4% (inactive). Under `CN(Cc1csc(-c2ccccc2)n1)Cc1nc(Cc2cccc(F)c2)no1` stands 90.6% (active); under `Cc1nc(Cl)cc(NC(C)c2ccc(Cl)c(Cl)c2)n1` (stereo not drawn), 6.72% (inactive); under `S=c1sc2c(Cl)ncnc2n1-c1ccccc1`, 60.9% (active).

For the molecule `Ic1ccc(Nc2nc3nonc3nc2NCc2ccco2)cc1`, the inhibition was 101% (active). `Fc1ccc(-c2cnc(CSc3nnnn3C3CC3)o2)cc1`: the inhibition is 8.58% (inactive). Under `CCC(C)(C)C1CCC(=NNc2ccc([N+](=O)[O-])cc2)CC1` (stereo not drawn) stands 74.3% (active); under `O=C(NCc1ccco1)C1Cc2cc(Cl)ccc2O1` (stereo not drawn), 22% (inactive). `Cc1ccc(S(=O)(=O)Nc2ccc(Br)cc2Br)c(C)c1`: the inhibition was 50.7% (active).

Consider `CN(CC1CCCCO1)C(=O)c1cc(COc2cncc(Cl)c2)on1` (stereo not drawn), for which the inhibition was 95.4% (active). `CC1CCN(c2ncnc3c2cnn3Cc2ccc(Cl)cc2)CC1`: the inhibition was 62.6% (active). Take `O=C(CCCCl)Nc1nc(-c2ccc(F)cc2)cs1`: the inhibition is 12.9% (inactive).

For the molecule `Cc1nc(-n2nc(-c3ccco3)cc2NC(=O)c2c(F)cccc2F)[nH]c(=O)c1C`, the inhibition was 99.8% (active). `Cc1ccc(C2=NN3C(C2)c2cc(Cl)ccc2OC3c2ccncc2)cc1` (stereo not drawn): the inhibition is -54.8% (inactive).

In the case of `CNC(=O)c1cnc(/C=C/C2=Cc3cc(Cl)ccc3OC2)s1`, the inhibition is 11.2% (inactive). Turning to `Fc1ccc(F)c(NC(=S)NC2CCCCC2)c1`, the inhibition was 42% (inactive). Regarding `CN(c1ccc(C(N)=O)nn1)C1CCc2ccccc2C1` (stereo not drawn), the inhibition was 60.2% (active). For the molecule `O=S(=O)(Nc1c(F)cccc1F)c1c(Cl)cccc1Cl`, the inhibition was 78.8% (active). With `Cc1nn(-c2ccccc2)c(Cl)c1C(=O)Nc1ccccc1I`, the inhibition is 28.9% (inactive). The value for `CC12CCC3C(=CCc4cc(O)ccc43)C1CCC2=O` (stereo not drawn) was 43.2% (inactive); that for `O=C(C=Cc1ccc(Br)o1)NC1CCCCCC1` was 89.5% (active). On to `COC(=O)c1ccc(F)c(NS(=O)(=O)c2ccc(Cl)c(C(F)(F)F)c2)c1`, for which the inhibition is 41.9% (inactive). As to `CC1CCc2sc(-c3nnc(SCc4nc(-c5cccs5)no4)o3)cc2C1` (stereo not drawn), the inhibition is 5.99% (inactive). As for `O=C(Cc1cc(-c2ccc(F)cc2F)on1)NCCC1=CCCCC1`, the inhibition was 85.6% (active). For `NC(Cc1ccccc1)c1csc(Nc2ccc(C(F)(F)F)cn2)n1` (stereo not drawn), the inhibition is 86.1% (active).

With `Cc1c[nH]c(=O)n1-c1ccc(C(=O)N2CCCC2c2ccccc2)cc1` (stereo not drawn), the inhibition was -8.28% (inactive). In the case of `CCCc1cc(=O)[nH]c(SCCOc2ccc(Br)cc2)n1`, the inhibition was 18.1% (inactive). The value for `N#Cc1cccc(C(=O)NCc2cccnc2OC2CCCC2)c1` was -4.09% (inactive); that for `COc1cccc(C(=O)Nc2cc(-c3cccs3)nn2-c2nc(C)cc(=O)[nH]2)c1OC` was 100% (active).

Regarding `COc1ccc(C2c3cccn3CCN2C(=O)Nc2cccs2)cc1` (stereo not drawn), the inhibition was -1.32% (inactive). Under `COc1cccc(-c2ccc(CNC(=O)c3n[nH]c(=O)[nH]3)cc2)c1` stands 76.1% (active).

Consider `Cc1ccc(-c2c(C)sc3nc(CN4CCN(Cc5ccccc5)CC4)[nH]c(=O)c23)cc1`, for which the inhibition is 96.5% (active). Regarding `O=C1NC(=S)C(=Cc2ccc(-c3ccc(F)cc3)o2)S1`, the inhibition was 97.6% (active). The value for `Cc1ccc(S(=O)(=O)Nc2cc(C(C)C)no2)s1` was 43.6% (inactive); that for `O=C1NC(=NC2CCCC2)SC1=Cc1cc2c(cc1Br)OCO2` was 63.1% (active); that for `Cc1ccc(NC(=O)NCCc2csc(C(C)C)n2)c(Cl)c1` was 25.8% (inactive).

With `O=C(c1ccc(Cl)cc1)C1CCCN(Cc2cccc3cnccc23)C1` (stereo not drawn), the inhibition is -4.04% (inactive). For `COC(=O)C1CCN(C(=O)COc2ccc(OCc3ccccc3)cc2)CC1`, the inhibition was 81.6% (active). Take `O=[N+]([O-])c1cnc(Nc2cccc(Cl)c2)c([N+](=O)[O-])c1`: the inhibition is 97.7% (active). For `c1ccc(C2=NN3C(C2)c2ccccc2OC32CCCC2)cc1` (stereo not drawn), the inhibition is 32% (inactive). Consider `COc1ccc(NC(=O)CSc2n[nH]c(C3CC3)n2)cc1`, for which the inhibition was 78.8% (active). The value for `Cc1cccc(-c2nc3c(NCc4ccccc4)nccc3[nH]2)c1` was 68.2% (active); that for `CC(NC(=O)c1ccc([N+](=O)[O-])o1)C1CC2CCC1C2` (stereo not drawn) was 101% (active); that for `O=C(Nc1ccc(Oc2ccccc2F)cc1)C1CCN(C(=O)CCc2ccccc2)CC1` was 90.6% (active). On to `C=CCNC(=S)Nc1ccc(SC(F)F)cc1`, for which the inhibition was 53.4% (active). As to `CCCC(C)NC(=O)Cn1cnc2cc(F)ccc2c1=O` (stereo not drawn), the inhibition is 86.9% (active). Turning to `Cn1c(SCC(N)=O)nc2scc(-c3ccc(F)cc3)c2c1=O`, the inhibition is 66.5% (active). On to `CCc1nnc(NS(=O)(=O)c2ccccc2Cl)s1`, for which the inhibition is 80.2% (active). For `Cc1ccn2c(=O)nc(SCc3cccc(Cl)c3)nc2c1`, the inhibition is 86.3% (active). The value for `NC(Cc1ccc(Cl)cc1)c1csc(Nc2nccc(C(F)(F)F)n2)n1` (stereo not drawn) was 63.1% (active); that for `O=C1NC2(CCN(C(=O)Nc3ccc(C(F)(F)F)cc3)CC2)Nc2cc(Cl)ccc21` was -1.82% (inactive); that for `Cc1nnc2sc(-c3ccccc3NC(=S)NC(=O)c3cc4ccccc4o3)nn12` was 57.4% (active). Take `Cc1cc(NC(=O)CON=C2CCN(C(=O)C3CC3)CC2)ccc1Br`: the inhibition was 92.3% (active). For the molecule `CCc1cc(=O)[nH]c(-n2nc(C)cc2NC(=O)c2ccccc2[N+](=O)[O-])n1`, the inhibition was 101% (active). The value for `O=C(Nc1ncc(Cc2ccc(Cl)cc2)s1)c1cccs1` was 53.4% (active). For the molecule `Cc1cc(NCCOCCO)n2ncc(-c3ccc(Cl)cc3)c2n1`, the inhibition is -5.37% (inactive). Under `COc1cc(OC)c(OC)cc1C=NNc1ccc(F)cc1F` stands 84.3% (active). Regarding `CCCn1ccnc1SCC(=O)NC(=O)NC12CC3CC(CC(C3)C1)C2`, the inhibition was 32.7% (inactive). Under `CC(C)=NNc1nc(Cl)c(C#N)c(Cl)c1Cl` stands 102% (active); under `C=CC[C@H]1CC(C)=C[C@H](CC=C)N1Cc1ncccc1C(=O)O`, -5.55% (inactive); under `Cc1ccc(Cn2nc(C)c(C=c3s/c(=C\C(=O)C(C)(C)C)[nH]c3=O)c2C)cc1`, 9.64% (inactive). As for `CC1CN(c2ccc(-c3nnc(Br)s3)cc2)CC(C)(C)O1` (stereo not drawn), the inhibition was 10.5% (inactive). The value for `Cc1ccc(S(=O)(=O)c2nnc(-c3ccccc3)s2)cc1` was 58.3% (active); that for `Cn1cc(C(=O)Nc2ccc(Oc3cccc(C#N)c3)cc2)ccc1=O` was 23.5% (inactive); that for `CN1CCN(C(=O)c2cc(COc3cncc(Cl)c3)on2)CC1c1ccccc1` (stereo not drawn) was 88% (active). As to `CCOC(=O)c1cnn(Cc2ccc(C)cc2)c1N`, the inhibition is 71.9% (active). As for `CCCc1sc(C(=O)Nc2nccs2)cc1CC`, the inhibition is 80.5% (active).

With `CCNC(=O)NC(=O)CSc1nnc(Nc2ccc(CC)cc2)s1`, the inhibition was 66.4% (active).

Take `O=C(N=C1N=C2N=CC=CN2Cc2ccccc21)Nc1ccc(Cl)c(Cl)c1`: the inhibition was 88% (active).

In the case of `O=C(O)C1CCN(C(=O)c2ccc(-c3ccc(Cl)cc3)s2)CC1`, the inhibition was 1.69% (inactive). In the case of `O=C(Nc1cccc(N2CCOC2=O)c1)C1CC(c2ccccc2)=NO1` (stereo not drawn), the inhibition is 83.1% (active). Consider `NC(=O)c1cc2c(cc1-c1cccc(C(F)(F)F)c1)OCO2`, for which the inhibition was 22.9% (inactive).

Consider `COc1ccc(CN2CCN(c3ccc(Oc4ccccc4)cc3)C(=O)C2C)cc1` (stereo not drawn), for which the inhibition was 28.7% (inactive).

As for `CCCCCCSc1nnc2nc(C)cc(C)n12`, the inhibition was 58.4% (active).

Regarding `CCOC(=O)Cc1cc(=O)n2[nH]c(-c3ccccc3)c(-c3ccccc3)c2n1`, the inhibition was 40.6% (inactive). Turning to `N#CC(C#N)=C(C=Cc1ccc(OC(F)F)cc1)C1CC1`, the inhibition was -8.38% (inactive).

Take `COc1cccc(C(=O)Nc2nc(-c3ccccc3)cs2)c1`: the inhibition is 71.2% (active).

As to `CNc1nnc(SCc2cccc(Cl)c2)s1`, the inhibition was 23.8% (inactive). Consider `COc1cccc(CC(=O)N2CCOC(COc3ccc(F)cc3)C2)c1` (stereo not drawn), for which the inhibition is 24% (inactive). Turning to `CC(NC(=O)COc1ccccc1)c1ccccc1Cl` (stereo not drawn), the inhibition was 85.4% (active). As for `COc1cccc(C(CN2CCN(C(=O)C=C(C)C)CC2)OCc2cccc(Cl)c2)c1` (stereo not drawn), the inhibition was -4.3% (inactive). Turning to `Cc1ccc(-n2cc(-c3ccccc3)c3c(NCCCO)ncnc32)cc1Cl`, the inhibition entry is “inactive”.

Regarding `Cc1cccc(-c2ncc(CNCCCc3ccccc3)cn2)c1`, the inhibition is 24.1% (inactive). In the case of `Cc1nc(C2(NC(=O)c3ccc4c(c3)OCCCO4)CCCCC2)no1`, the inhibition was 5.32% (inactive). Regarding `O=C(COC(=O)c1ccco1)Nc1ccc2ccccc2c1`, the inhibition is 39.6% (inactive).

For the molecule `Cc1cccc(-c2ccc(NC(=O)C3CCN(C(=O)c4cscn4)CC3)cc2)c1`, the inhibition was 93% (active).

On to `CCOc1ccccc1N=Cc1c(C)c(C#N)c2[nH]c3ccccc3n2c1=O`, for which the inhibition was 1.57% (inactive). On to `CN(C)C(=S)SSC(=S)N(C)C`, for which the inhibition is 102% (active). In the case of `CCCc1cc(=O)[nH]c(-n2nc(C)cc2NC(=O)c2cccc(C(F)(F)F)c2)n1`, the inhibition is 91.4% (active).

For the molecule `CN(Cc1nnc(-c2ccc(F)cc2)o1)C1C2CCOC2C1(C)C` (stereo not drawn), the inhibition is 21.1% (inactive). As to `O=S(=O)(Nc1ccc(Cl)c(Cl)c1)c1cccs1`, the inhibition was 20.9% (inactive). As to `CCC(C(=O)c1ccc2ncccc2c1)c1ccccc1` (stereo not drawn), the inhibition is 58.2% (active). As to `CC(C)CC(=O)NC(=S)NCc1ccccc1`, the inhibition is 52.5% (active). On to `C(=Cc1ccccc1)C=NNc1nn[nH]n1`, for which the inhibition is 86.6% (active). As for `c1ccc(C2=NN(c3ccccc3)CC2)cc1`, the inhibition was -38.3% (inactive). On to `CCCC(C)C1(CC)C(=O)NC(=S)NC1=O` (stereo not drawn), for which the inhibition is 32.6% (inactive).

Take `CC(=NNc1nc2ccccc2s1)c1cc2ccccc2o1`: the inhibition was 3.87% (inactive). For the molecule `N#Cc1cccc(S(=O)(=O)Nc2cc(C(F)(F)F)ccc2-n2cccn2)c1`, the inhibition is 33.2% (inactive). As to `O=c1c(C2OCC3(CO2)CC2C=CC3C2)coc2ccccc12` (stereo not drawn), the inhibition was 35.6% (inactive). With `CC(C)(C)c1ccc(OCc2ccc(-c3nnco3)cc2)cc1`, the inhibition was 49.7% (inactive). As to `CC1Cc2ccccc2N1CCNC(=O)c1cc(Cl)ccc1F` (stereo not drawn), the inhibition is 8.76% (inactive). On to `COCCCNc1ncnc2c1c(-c1ccccc1)cn2-c1ccc(F)cc1`, for which the inhibition was 98.3% (active). Under `CCN=c1scc(C)n1N=Cc1cc(Br)c(O)c(Br)c1` stands 84.4% (active).
